From PubChem BioAssay AID624330 (Southern Research Specialized Biocontainment Screening …, 2012)
The campaign covered roughly 340,000 compounds. About 2,100 (0.62%) were called active.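 The calls were made as follows: active = first-screen hits whose inhibition reached a set limit at any dose in the follow-up dose series; inconclusive = inhibition above the set first-screen limit but never retested; inactive = the rest.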 The list is a sample of the results. Entries with a potency or affinity are not part of this list.

Target: Rac GTPase-activating protein 1 (Homo sapiens) (UniProt Q9H0H5)
Sequence (Q9H0H5 whole entry, looked up): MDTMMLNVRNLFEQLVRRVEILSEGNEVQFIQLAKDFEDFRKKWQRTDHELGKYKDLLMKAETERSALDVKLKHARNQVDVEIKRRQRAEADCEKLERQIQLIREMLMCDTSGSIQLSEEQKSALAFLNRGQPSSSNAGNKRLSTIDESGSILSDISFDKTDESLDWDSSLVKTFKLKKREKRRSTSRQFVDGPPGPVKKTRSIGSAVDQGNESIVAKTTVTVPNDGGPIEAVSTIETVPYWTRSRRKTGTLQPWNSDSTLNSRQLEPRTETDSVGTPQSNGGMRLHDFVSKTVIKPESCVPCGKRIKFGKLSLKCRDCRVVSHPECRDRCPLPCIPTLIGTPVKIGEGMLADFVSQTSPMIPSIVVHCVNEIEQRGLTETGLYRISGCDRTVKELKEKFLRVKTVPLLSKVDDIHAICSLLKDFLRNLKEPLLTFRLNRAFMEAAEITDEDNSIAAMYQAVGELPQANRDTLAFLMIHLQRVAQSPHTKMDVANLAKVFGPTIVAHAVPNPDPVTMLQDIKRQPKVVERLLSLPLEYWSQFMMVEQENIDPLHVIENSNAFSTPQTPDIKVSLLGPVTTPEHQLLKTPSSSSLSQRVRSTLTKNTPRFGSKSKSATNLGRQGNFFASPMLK
Experiment: blockers of MgcRacGAP-driven Rac1 GTP hydrolysis – biochemical, ADP Hunter fluorescence, primary and confirmatory, confirmation (AID 624330);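 also: fluorescence reports GDP produced by GAP-driven GTP hydrolysis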
Conditions: MgcRacGAP-stimulated Rac1 GTP hydrolysis, at 30 µM, stronger effect = higher value, GST-tagged Rac1 F28L mutant substrate

inhibition, inactive:
COc1ccc(CN(C)C(=O)Cc2ccc(OC)c(S(=O)(=O)N3CCOCC3)c2)cc1 6.77%, O=C1CSC(c2cn(-c3ccccc3)nc2-c2cc3ccccc3oc2=O)N1Cc1cccnc1 (stereo unspecified) -1.18%, CCN(CC)CCCN(C(=O)c1ccccc1F)c1nc(-c2ccc(OC)cc2)cs1 13.2%, c1ccc(C2=NN(c3ccccc3)CC2)cc1 10.1%, CSc1nnc(-c2nnc(SC)n2-c2ccccc2)n1-c1ccccc1 5.06%, COC(=O)C1=C(C)NC(=O)NC1c1ccc(OCC(=O)N2CCCCC2)cc1 (stereo unspecified) 6.29%, CC1(C)OC(=O)C=C[C@]2(C)[C@H]3CC[C@@]4(C)[C@H](C(=O)O)OC(=O)[C@H]5O[C@]54[C@]3(C)C(=O)C[C@@H]12 10.6%, C[C@@H]1CN([C@H](C)CO)S(=O)(=O)c2ccc(C#Cc3ccccc3)cc2O[C@@H]1CN(C)C(=O)CN(C)C 10.8%, CCOc1ccc(/C=N/NC(=O)Cc2csc(Nc3cccc(C(F)(F)F)c3)n2)cc1 13.7%, Cc1ccc(/C=C/C(=O)Nc2ccncc2)o1 8.37%, Cc1ccc(/C=C/C(=O)Nc2ccc([N+](=O)[O-])cc2)o1 5.27%, O=C(O)C1C2C=CC3(CN(c4cccc(C(F)(F)F)c4)C(=O)C13)O2 (stereo unspecified) 2.13%, Cc1cc(C)cc(N(CC(=O)N2CCCC2)S(C)(=O)=O)c1 0.27%, COc1ccccc1C(CNC(=O)CNC(=O)c1ccccc1Cl)N1CCCC1 (stereo unspecified) 4.57%, CCOCCCNC(=O)/C(C#N)=C/c1ccc(C)o1 -11.1%, CCOCCCNC(=O)/C(C#N)=C/c1ccc(Cl)c([N+](=O)[O-])c1 2.68%, O=S(=O)(c1ccccc1)c1nc(Nc2cccc(O)c2)sc1Cl 8.03%, COc1ccccc1NC(=O)c1cc2ccccc2o1 10.9%, COc1ccc2[nH]c3c(c2c1)CNCC3 17.4%, O=C(CNCC1CCCCC1)Nc1ccc(OC(F)(F)F)cc1 19.5%, CCN1CCCC1CNC(=O)C(=O)Nc1ccc(OC)cc1 (stereo unspecified) 8.81%, O=C(CN(Cc1ccco1)C(=O)CNS(=O)(=O)c1ccc(F)cc1)NCc1ccco1 7.49%, COCc1cc(/C=N\NC(=O)c2ccc(Cl)cc2)ccc1OC 7.25%, Cc1ccc(Cn2nnc3c(=O)[nH]c(C4CCCN(C(=O)Nc5ccc(F)cc5)C4)nc32)cc1 (stereo unspecified) 2.33%, COc1ccc2[nH]c3c(Cl)ncnc3c2c1 2.77%, COc1ccc2[nH]c3c(=S)nc[nH]c3c2c1 16.8%, Cc1c2ccncc2cc2c1[nH]c1ccccc12 8.32%, COc1ccc2[nH]c(C)cc(=O)c2c1 17.3%, CC(C)C(=O)N(Cc1cc2ccccc2[nH]c1=O)C(C)(C)C 4.65%, Cc1ccc(S(=O)(=O)N2CCN(C(=O)COC(=O)CC(C)c3ccccc3)CC2)c(C)c1 (stereo unspecified) -1.45%, COc1ccccc1NC(=S)NCC1CCCO1 (stereo unspecified) 8.32%, Cc1cc(F)ccc1S(=O)(=O)N1CCCOC1CNC(=O)C(=O)NCC(C)C (stereo unspecified) 3.59%, O=C(CCC(=O)c1cccs1)NCc1ccncc1 8.09%, COc1ccccc1CNS(=O)(=O)CCNCc1ccco1 7.98%, Cc1ccc(NCCc2ccc(C)nc2)cc1 24.8%, Cc1ccc(CCNc2ccccc2C)cn1 6.7%, Cc1ccc(/C=N/Nc2nncn2N)cc1 -7.75%, CCc1nnc(N/N=C/c2ccccc2F)n1N -6.59%, CCc1nnc(N/N=C/c2cc(C)c(C)cc2C)n1N 8.58%, CCc1nnc(N/N=C/c2c(Cl)cccc2Cl)n1N 6.89%, Cc1[nH]c2ccccc2c1/C=N/n1cnnc1 11.3%, Cc1[nH]c2ccccc2c1/C=N/NC(N)=S 15.4%, Cc1ccc(CN(C)C(=O)CSc2nnc3n2CCCCC3)c(C)c1 -1.85%, CCC(C(=O)OC)n1cnc2c(nnn2-c2cccc(Cl)c2)c1=O (stereo unspecified) -2.79%, COc1ccc(N2CCN(C(=O)c3sc4ncn(CC(=O)N5CCCCC5)c(=O)c4c3C)CC2)cc1 22.1%, O=C(NC1CCSc2ccccc21)c1cc(S(=O)(=O)N2CCOCC2)ccc1Cl (stereo unspecified) 0.41%, N#Cc1ccsc1NC(=O)CCN1C(=O)C2CCCCC2C1=O (stereo unspecified) -1.49%, C/C(=N\NC(=O)c1c(Cl)cnn1C)c1cccc(NC(=O)c2ccc(C)cc2)c1 2.57%, COC(=O)/C(=C\c1ccc([N+](=O)[O-])cc1)NC(=O)c1ccccc1 -0.53%, CCO[C@@H]1OC(C(=O)NC2CC2)=C[C@H](c2ccccc2)[C@H]1CCCO 2.47%, COC1=C(Br)C(=O)c2ncccc2C1=O -0.95%, COC1=C(N)C(=O)c2nc(C)ccc2C1=O -3.53%, COc1ccc(CN(CC(=O)NCc2ccco2)C(=O)CNS(=O)(=O)c2ccc(C)cc2)cc1 -1.32%, COc1ccc(CCCN2CCC(CN3CCNC(=O)C3=O)CC2)cc1OC 15.8%, COc1ccc(/C=N/N2CCN(c3ccc(Cl)cc3)CC2)cc1O 13.4%, C[C@H](NC(=O)c1ccc(Cl)cc1)C(=O)NNC(=O)c1cccs1 4.07%, O=C(O)/C(=C\c1ccc(Cl)c([N+](=O)[O-])c1)c1ccc(S(=O)(=O)N2CCCCC2)s1 9.75%, COc1ccc(/C=C/C(=O)OCC(=O)c2ccc[nH]2)cc1 2.04%, COc1cc(/C=C/C(=O)OCC(=O)c2ccc[nH]2)cc(OC)c1OC 1.61%, O=C(/C=C/c1ccco1)OCC(=O)c1ccc(OC(F)F)cc1 7.34%, COc1cc(/C=C/C(=O)OCC(=O)c2c(N)n(C)c(=O)n(C)c2=O)ccc1O 17%
